# Activity calls are given as the source filed them.
# Columns and labels:
# [1] = tested on: Plasmodium falciparum Sir2 (PF13_0152, Sir2A); assay: pfSir2 binders on small-molecule microarrays, primary screen, biochemical, small-molecule microarray, 635 nm fluorescence (AID 1098); conditions: small-molecule microarray binding, fluorescence 635 nm; higher = more signal;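 further: score merges spot fluorescence intensity with its signal-to-noise ratio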
# [2] = small-molecule microarray binders of probe aDKK1, primary screen, biochemical, biotinylated probe, 635/667 nm fluorescence (AID 1099); conditions: higher = more signal;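 further: score merges 667nm spot fluorescence with signal to noise across triplicate slides; reference of the scale not given here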
# [3] = small-molecule microarray binders of probe aCHRDL2, primary screen, biochemical, biotinylated probe, 635/667 nm fluorescence (AID 1100); conditions: higher = more signal
# [4] = splicing luciferase reporter signal modulators, primary screen, spliceosome inhibition project, cell-based, HEK293, splice +/- reporter (AID 1101); conditions: luminescence, 24 h, higher = more signal, called active from +8 up or from −8 down;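 further: HEK293 cells carrying a splicing-competent luciferase reporter gene; test concentration not given here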
# [5] = target: Fibroblast growth factor 10 (Homo sapiens) (UniProt O15520); assay: FGF10 binders on small-molecule microarrays, primary screen, biochemical, small-molecule microarray, 635 nm fluorescence (AID 1102); conditions: FGF10 binding, fluorescence 635 nm, higher = more signal
# [6] = tested on: glycogen synthase kinase-3 (GSK3A per assay name; protocol says GSK3B); assay: GSK3 binders on small-molecule microarrays, primary screen, biochemical, small-molecule microarray, 635 nm fluorescence, GSK3A (AID 1103); conditions: small-molecule microarray binding, fluorescence 635 nm; higher = more signal; further: the record names both GSK3A and GSK3B
# [7] = target: Epidermal growth factor receptor (Homo sapiens) (UniProt P00533); assay: EGFR binders on small-molecule microarrays, primary screen, biochemical, small-molecule microarray, 635 nm fluorescence (AID 1104); conditions: EGFR binding, higher = more signal;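 further: score merges 667 nm emission intensity with spot signal to noise over triplicate slides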
# [8] = target: Follistatin-related protein 3 (Homo sapiens) (UniProt O95633); assay: FSTL3 binders on small-molecule microarrays, primary screen, biochemical, small-molecule microarray, 635 nm fluorescence (AID 1105); conditions: FSTL3 binding, higher = more signal;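 further: score merges emission near 667 nm and signal to noise per printed spot across three slides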
# [9] = target: Dickkopf-related protein 1 (Homo sapiens) (UniProt O94907); assay: DKK1 binders on small-molecule microarrays, primary screen, biochemical, small-molecule microarray, 635 nm fluorescence scan (AID 1106); conditions: DKK1 binding, higher = more signal;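 further: score merges emission near 667 nm with signal to noise over three replicate slides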
# [10] = tested on: Inhibin beta A chain (activin A); assay: INHBA (activin A) binders on microarrays, primary screen, biochemical, small-molecule microarray, 635 nm fluorescence scan (AID 1107); conditions: small-molecule microarray binding, higher = more signal;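 further: mouse activin A protein probed at 4.33 µg/mL on printed slides; score merges bound-protein fluorescence near 667 nm with spot signal-to-noise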
# Sequence of Follistatin-related protein 3 (Homo sapiens) (O95633 whole entry, looked up): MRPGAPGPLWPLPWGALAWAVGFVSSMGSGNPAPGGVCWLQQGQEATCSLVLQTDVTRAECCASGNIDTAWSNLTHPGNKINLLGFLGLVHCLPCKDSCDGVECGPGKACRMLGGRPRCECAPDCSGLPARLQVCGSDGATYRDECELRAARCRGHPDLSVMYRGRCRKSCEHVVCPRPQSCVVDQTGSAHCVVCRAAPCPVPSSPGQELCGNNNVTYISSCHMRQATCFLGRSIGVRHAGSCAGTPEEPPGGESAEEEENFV
# Sequence of Epidermal growth factor receptor (Homo sapiens) (P00533 whole entry, looked up): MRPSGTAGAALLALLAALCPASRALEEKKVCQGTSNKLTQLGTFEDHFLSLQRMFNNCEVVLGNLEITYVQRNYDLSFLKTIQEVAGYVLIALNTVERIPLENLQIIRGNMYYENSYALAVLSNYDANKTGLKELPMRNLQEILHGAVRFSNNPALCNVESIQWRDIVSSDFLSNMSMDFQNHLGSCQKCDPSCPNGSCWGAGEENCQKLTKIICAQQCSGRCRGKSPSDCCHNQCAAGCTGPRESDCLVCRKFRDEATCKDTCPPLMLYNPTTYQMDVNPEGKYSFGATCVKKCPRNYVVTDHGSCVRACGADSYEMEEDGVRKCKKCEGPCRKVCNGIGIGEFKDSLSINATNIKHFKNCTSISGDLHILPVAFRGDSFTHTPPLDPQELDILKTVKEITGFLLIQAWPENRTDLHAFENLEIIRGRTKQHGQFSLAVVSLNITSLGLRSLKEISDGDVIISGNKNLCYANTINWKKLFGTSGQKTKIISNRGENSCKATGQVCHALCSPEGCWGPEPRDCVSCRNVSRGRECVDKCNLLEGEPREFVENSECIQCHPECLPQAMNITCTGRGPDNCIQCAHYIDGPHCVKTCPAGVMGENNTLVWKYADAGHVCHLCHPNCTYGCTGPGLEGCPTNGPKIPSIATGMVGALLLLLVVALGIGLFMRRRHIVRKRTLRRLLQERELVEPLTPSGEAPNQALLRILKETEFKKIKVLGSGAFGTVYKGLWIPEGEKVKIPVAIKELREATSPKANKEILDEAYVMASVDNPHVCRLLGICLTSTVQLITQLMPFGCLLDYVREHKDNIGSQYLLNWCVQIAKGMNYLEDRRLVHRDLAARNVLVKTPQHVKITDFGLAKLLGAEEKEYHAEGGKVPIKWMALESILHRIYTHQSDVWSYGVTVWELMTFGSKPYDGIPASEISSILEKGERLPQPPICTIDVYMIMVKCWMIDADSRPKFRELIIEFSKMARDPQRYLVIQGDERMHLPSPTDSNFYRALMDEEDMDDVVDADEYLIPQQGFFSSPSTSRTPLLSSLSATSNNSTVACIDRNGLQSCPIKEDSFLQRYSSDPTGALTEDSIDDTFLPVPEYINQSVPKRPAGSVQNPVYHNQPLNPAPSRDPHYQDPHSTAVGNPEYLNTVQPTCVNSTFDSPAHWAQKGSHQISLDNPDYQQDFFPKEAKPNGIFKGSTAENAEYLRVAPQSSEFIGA
# Sequence of Fibroblast growth factor 10 (Homo sapiens) (O15520 whole entry, looked up): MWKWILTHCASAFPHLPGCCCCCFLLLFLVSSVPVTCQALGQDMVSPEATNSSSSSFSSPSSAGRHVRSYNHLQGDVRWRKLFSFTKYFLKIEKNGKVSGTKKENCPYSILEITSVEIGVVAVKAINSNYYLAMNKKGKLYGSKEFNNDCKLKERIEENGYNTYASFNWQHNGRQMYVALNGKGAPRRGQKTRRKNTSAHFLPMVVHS
# Sequence of Dickkopf-related protein 1 (Homo sapiens) (O94907 whole entry, looked up): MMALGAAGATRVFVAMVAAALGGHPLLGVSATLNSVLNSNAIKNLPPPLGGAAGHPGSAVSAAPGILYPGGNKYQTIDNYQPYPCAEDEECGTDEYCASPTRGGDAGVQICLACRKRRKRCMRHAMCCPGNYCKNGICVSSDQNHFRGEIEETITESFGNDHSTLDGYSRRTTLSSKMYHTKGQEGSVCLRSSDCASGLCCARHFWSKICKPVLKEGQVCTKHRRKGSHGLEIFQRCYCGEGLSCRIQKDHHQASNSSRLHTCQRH
compound,measurement,setting,value
Cc1ccc(S[C@]2(C(=O)NCCCN(C)C)CC(=O)N(Cc3ccccc3)[C@@H]2c2ccc(CO)cc2)cc1,composite z-score,[1],-1.43
same,composite z-score,[2],0.938
same,composite z-score,[3],1.15
same,z-score,[4],-0.522 (inactive)
same,composite z-score,[5],-1.01
same,composite z-score,[6],-0.726
same,composite z-score,[7],-1.03
same,composite z-score,[8],-1.26
same,composite z-score,[9],-0.909
same,composite z-score,[10],0.591
[N-]=[N+]=NCc1ccccc1C[C@]1(C(=O)NCC(O)CO)COC(c2ccc(OCCCO)cc2)=N1 (stereo not given in full),composite z-score,[1],1.08
same,composite z-score,[2],1.22
same,composite z-score,[3],1.5
same,z-score,[4],1.1 (inactive)
same,composite z-score,[5],-0.0207
same,composite z-score,[6],-0.493
same,composite z-score,[7],-1.13
same,composite z-score,[8],0.324
same,composite z-score,[9],-0.372
same,composite z-score,[10],0.462
CN(C)CCCC[C@@H]1NC(=O)[C@H]2C[C@@H](C(=O)NCCCCCNC(=O)CS)[C@@H](c3ccc(O)cc3)N2C1=O,composite z-score,[1],0.133
same,composite z-score,[2],0.0417
same,composite z-score,[3],0.308
same,z-score,[4],1.1 (inactive)
same,composite z-score,[5],-1.2
same,composite z-score,[6],-0.53
same,composite z-score,[7],-0.483
same,composite z-score,[8],-1.39
same,composite z-score,[9],-0.653
same,composite z-score,[10],0.0182
COCCCNC(=O)[C@@]1(C)c2ccccc2C(=O)N(Cc2ccccc2)[C@H]1c1ccc(CO)cc1,composite z-score,[1],1.43
same,composite z-score,[2],-0.0769
same,composite z-score,[3],1.02
same,z-score,[4],-0.626 (inactive)
same,composite z-score,[5],-0.398
same,composite z-score,[6],-0.595
same,composite z-score,[7],-0.848
same,composite z-score,[8],-1.03
same,composite z-score,[9],-1.76
same,composite z-score,[10],-0.79
COC(=O)[C@@]1(Cc2ccccc2)[C@H]2c3cc(C(=O)N(C)C)n(Cc4ccccc4)c3C[C@H]2CN1C(=O)c1ccccc1,composite z-score,[1],1.05
same,composite z-score,[2],0.855
same,composite z-score,[3],0.816
same,z-score,[4],-1.03 (inactive)
same,composite z-score,[5],0.69
same,composite z-score,[6],-0.0617
same,composite z-score,[7],-0.262
same,composite z-score,[8],0.383
same,composite z-score,[9],-0.61
same,composite z-score,[10],0.735
[N-]=[N+]=NCc1ccccc1[C@@H]1OC(c2ccc(OCCCO)cc2)=N[C@]1(Cc1ccccc1N=[N+]=[N-])C(N)=O,composite z-score,[1],1.48
same,composite z-score,[2],0.367
same,composite z-score,[3],1.16
same,z-score,[4],0.352 (inactive)
same,composite z-score,[5],1.38
same,composite z-score,[6],1.27
same,composite z-score,[7],-0.0099
same,composite z-score,[8],0.995
same,composite z-score,[9],0.259
same,composite z-score,[10],1.06
CCOC(=O)C1=C[C@@H](C(C)(C)C)N(S(=O)(=O)c2ccc(C)cc2)[C@H]1c1ccc(Cl)c(Cl)c1,composite z-score,[1],1.1
same,composite z-score,[2],0.665
same,composite z-score,[3],0.827
same,z-score,[4],0.425 (inactive)
same,composite z-score,[5],0.733
same,composite z-score,[6],1.3
same,composite z-score,[7],0.481
same,composite z-score,[8],0.924
same,composite z-score,[9],0.023
same,composite z-score,[10],0.326
CCCCCN1CC=CC23O[C@@H]4C=CCCOC(=O)C4[C@H]2C(=O)N(CCCO)[C@@H]3C1=O (stereo not given in full),composite z-score,[1],1.06
same,composite z-score,[2],-0.117
same,composite z-score,[3],-0.141
same,z-score,[4],-0.588 (inactive)
same,composite z-score,[5],-0.0549
same,composite z-score,[6],-0.452
same,composite z-score,[7],-0.928
same,composite z-score,[8],-0.344
same,composite z-score,[9],0.0124
same,composite z-score,[10],-0.166
O=C1[C@H]2C=C(Br)[C@H](C[C@@H]2OCCOCCO)[C@@]12CO2,composite z-score,[1],0.146
same,composite z-score,[2],-0.119
same,composite z-score,[3],-0.115
same,z-score,[4],0.651 (inactive)
same,composite z-score,[5],0.527
same,composite z-score,[6],0.144
same,composite z-score,[7],0.475
same,composite z-score,[8],0.118
same,composite z-score,[9],0.18
same,composite z-score,[10],1.02
Cc1ccc(S[C@]2(C(=O)NCC(F)(F)F)CC(=O)N(C3Cc4ccccc4C3)[C@@H]2c2ccc(CO)cc2I)cc1,composite z-score,[1],1.08
same,composite z-score,[2],0.599
same,composite z-score,[3],1.19
same,z-score,[4],-0.426 (inactive)
same,composite z-score,[5],-1.02
same,composite z-score,[6],-1.3
same,composite z-score,[7],-1.51
same,composite z-score,[8],-1
same,composite z-score,[9],-2.11
same,composite z-score,[10],0.554
CN(C)CCCCCCNC(=O)[C@@H]1C[C@@H]2C(=O)NCC(=O)N2[C@@H]1c1cccc(OCCO)c1,composite z-score,[1],1.39
same,composite z-score,[2],0.156
same,composite z-score,[3],-0.0688
same,z-score,[4],0.0236 (inactive)
same,composite z-score,[5],1.34
same,composite z-score,[6],1.36
same,composite z-score,[7],0.654
same,composite z-score,[8],1.48
same,composite z-score,[9],1.28
same,composite z-score,[10],0.433
COC(=O)[C@@]1(Cc2ccc(F)cc2)[C@H]2c3cc(C(=O)N4CCCC4)n(CCc4ccc(OC)c(Br)c4)c3C[C@H]2CN1C(=O)c1ccccc1,composite z-score,[1],0.972
same,composite z-score,[2],1.55
same,composite z-score,[3],1.52
same,z-score,[4],-2.23 (inactive)
same,composite z-score,[5],0.68
same,composite z-score,[6],1.33
same,composite z-score,[7],-0.0295
same,composite z-score,[8],1.22
same,composite z-score,[9],-0.813
same,composite z-score,[10],0.475
[N-]=[N+]=NCc1ccccc1C[C@]1(C(=O)NCCN2CCOCC2)N=C(c2ccc(OCCCO)cc2)O[C@H]1c1ccccc1CN=[N+]=[N-],composite z-score,[1],1.5
same,composite z-score,[2],0.304
same,composite z-score,[3],0.71
same,z-score,[4],-1.27 (inactive)
same,composite z-score,[5],1.48
same,composite z-score,[6],1.32
same,composite z-score,[7],0.357
same,composite z-score,[8],0.535
same,composite z-score,[9],0.16
same,composite z-score,[10],0.928
